Inconclusive results are not listed. Where a call stands in place of a potency, no number is given. Values without a mark were called inactive. Calls of active or inactive are those of the source. Calls follow the shape of the dose curve; as a rule, active = well fitted curve in the direction sought with a large enough effect; inconclusive = small, poorly fitted or top-dose-only effect, or another doubt; inactive = no such curve, though single readings can be large; an effect the other way counts as inactive or inconclusive.
Columns and labels:
[1] = target: Aldehyde dehydrogenase, mitochondrial (Homo sapiens) (UniProt P05091); assay: qHTS for Inhibitors of the Aldehyde Dehydrogenase Family (ALDH2) Primary screen (AID 2061308); also: nearly all actives have a fitted effect of over 55% in size
[2] = target: Retinaldehyde dehydrogenase 3 (Homo sapiens) (UniProt P47895); assay: qHTS for Inhibitors of the Aldehyde Dehydrogenase Family (ALDH1A3) Primary screen (AID 2061315)

Compound | Potency [1] | Potency [2] | activity change, negative = inhibition [1] | activity change, negative = inhibition [2]
Cc1cc(C)nc(NC(=S)N2CCN(c3ccc([N+](=O)[O-])c4cccnc34)CC2)c1 | inactive | inactive | – | –
Cc1ccc(OCCn2c(CCNC(=O)c3ccc4ccccc4c3)nc3ccccc32)cc1 | inactive | inactive | – | –
COc1cc(O)c(C(CC(=O)N2CCC(Cc3ccccc3)CC2)c2ccc(OC)c(OC)c2)c(OC)c1 (centres undefined) | inactive | inactive | – | –
CCN(CC)CCn1c(-c2ccccc2)nc2c(NCCOC)nc(C)nc21 | inactive | inactive | – | –
CCn1c(-c2nonc2N)nc2c(C#CC(C)(C)O)ncc(OCC3CCCNC3)c21 (centres undefined) | inactive | inactive | – | –
COC(=O)c1ccc(O)c2ncc(-c3ccc(C(=O)N4CCN(C)CC4)cc3)cc12 | inactive | inactive | – | –
CC(C)c1ccccc1-c1ncc(F)c(NCc2ccc(-c3cccnc3)s2)n1 | inactive | inactive | – | –
Cc1cc(C)nc(NC(=S)N2CCN(c3ccc4occc4c3)CC2)c1 | inactive | inactive | – | –
CCOC(=O)c1cccc(-n2cnc(/C=C3\NC(=O)N(CC(=O)OC(C)(C)C)C3=O)c2)c1 | inactive | inactive | – | –
COc1ccc(NS(=O)(=O)c2ccccc2C(=O)O)cc1 | inactive | inactive | – | –
Cc1ccc(-c2nnc(NC(=O)Nc3ccc4ccccc4c3)s2)cc1 | inactive | inactive | – | –
N#Cc1no[n+]([O-])c1-c1ccccc1 | inactive | inactive | – | –
Cc1cc2c(s1)c1cnn(Cc3cc(C(F)(F)F)ccc3F)c(=O)c1n2C | inactive | inactive | – | –
O=C(NC1CCCc2c1cnn2-c1ccc(F)cc1F)c1cccc(=O)[nH]1 (centres undefined) | inactive | inactive | – | –
O=C(Nc1ccc(-c2ccncc2)nc1)c1cccs1 | inactive | inactive | – | –
Cc1cc2c(s1)c1cnn(Cc3cc(F)c(F)c(F)c3F)c(=O)c1n2C | inactive | inactive | – | –
O=c1cc(CN2CCCN(c3ccc(C(F)(F)F)cn3)CC2)nc2ccccn12 | inactive | inactive | – | –
COc1ccc(NC(=O)C2=C(C)NC(Nc3nc4ccccc4o3)=NC2c2ccccc2Br)cc1 (centres undefined) | inactive | inactive | – | –
CCOC(=O)c1nn(-c2ccccc2)c(=O)c2c(N)scc12 | inactive | inactive | – | –
O=c1c2ccccc2nc2sc(NCc3ccc(Cc4ccccc4)cc3)nn12 | inactive | inactive | – | –
Cc1ccc(-c2nn(CC(=O)N(C)C(C)c3ccco3)c(=O)cc2C)cc1 (centres undefined) | inactive | inactive | – | –

Compound | Potency [1] | Potency [2] | activity change, negative = inhibition [1] | activity change, negative = inhibition [2]
COc1cc(Nc2nc(-c3ccncc3)nc3ccccc23)ccc1NS(C)(=O)=O | inactive | inactive | – | –
COC1C=C([C@@H]2CC=C3[C@@]4(C)C(CC[C@]32C)[C@@]2(C)C=CC(=O)C(C)(C)C2C[C@H]4OC(C)=O)C(=O)O1 (some centres undefined) | inactive | inactive | – | –
CCOc1ccc(C(=O)Oc2ccc(-c3nc4ccccc4[nH]3)cc2)cc1 | inactive | inactive | – | –
Cc1ccccc1C(=O)N1CCc2cc(-c3nc(NC(=O)CC4CCCCC4)sc3C)ccc21 | inactive | inactive | – | –
COc1cc(O)c(C(CC(=O)N2CCC(Cc3ccccc3)CC2)c2ccc3c(c2)OCO3)c(OC)c1 (centres undefined) | inactive | inactive | – | –
CN(C)C(=O)c1cccc(-c2csc(N3CCC(C(N)=O)CC3)n2)c1 | inactive | inactive | – | –
Cc1cc(C)nc(NC(=S)N2CCN(c3ccc(Cl)c(C(F)(F)F)c3)CC2)c1 | inactive | inactive | – | –
COc1cccc(C(=O)Nc2ccc([S+](=O)([O-])Nc3nccs3)cc2)c1O | inactive | inactive | – | –
Cc1cccc(Nc2nn3c(=O)c4ccccc4nc3s2)c1 | inactive | inactive | – | –
O=C(Nc1cc(C(F)(F)F)cc(C(F)(F)F)c1)Nc1nnc(-c2ccncc2)s1 | inactive | inactive | – | –
CCN(CC)CCCn1c(-c2ccccc2)nc2c(NCCOC)nc(C)nc21 | inactive | inactive | – | –
Cc1ccc(-c2ccc(=O)n(CC(=O)NCCc3cnc[nH]3)n2)cc1 | inactive | inactive | – | –
CCC1CCC2(C1)N=C(Nc1nc3ccccc3o1)NC1=C2C(=O)CCC1 (centres undefined) | inactive | inactive | – | –
COc1ccccc1CNc1ccc(S(=O)(=O)Nc2nccs2)cc1 | inactive | inactive | – | –
O=C1CCc2cc(S(=O)(=O)Nc3ccc(Cl)cc3)ccc2N1 | inactive | inactive | – | –
C=CCc1cc(F)c(S(=O)(=O)N2CCN(S(=O)(=O)c3ccc4c(c3)OCCO4)CC2)cc1F | inactive | inactive | – | –
Cc1c(P(=S)(c2ccccc2)c2ccccc2)c2ccccc2n1CCCc1ccccc1 | inactive | inactive | – | –
COc1cc(-c2ccc3ncnc(NCc4nc(C)cs4)c3c2)cc(OC)c1OC | inactive | inactive | – | –
CC[C@H]1OC(=O)[C@H](C)[C@@H](O[C@H]2C[C@@](C)(OC)[C@@H](O)[C@H](C)O2)[C@H](C)[C@@H](O[C@@H]2O[C@H](C)C[C@H](N(C)C)[C@H]2O)[C@](C)(O)C[C@@H](C)/C(=N/OCOCCOC)[C@H](C)[C@@H](O)[C@]1(C)O | inactive | inactive | – | –
COc1ccc(C2c3c(n(Cc4ccccc4)cnc3=N)Oc3ccc4ccccc4c32)cc1OC (centres undefined) | inactive | inactive | – | –
Oc1ccc(CNc2cccc(C(F)(F)F)c2)c2cccnc12 | inactive | inactive | – | –

Compound | Potency [1] | Potency [2] | activity change, negative = inhibition [1] | activity change, negative = inhibition [2]
Cc1ccc(C(=O)NCC(=O)OC(C(=O)Nc2cc(C(F)(F)F)ccc2Cl)c2ccccc2)cc1 (centres undefined) | inactive | inactive | – | –
O=C(NCCc1ccc2c(c1)OCO2)c1cc2sccc2n1Cc1ccccc1 | inactive | inactive | – | –
O=S(=O)(c1cccc(-c2n[nH]c(=S)n2-c2ccccc2)c1)N1CCCC1 | inactive | inactive | – | –
Fc1cccc(CNc2ncnc3ccc(-c4cccnc4)cc23)c1 | inactive | inactive | – | –
O=C(O)c1ccc2c(c1)C(=O)N([C@H](Cc1ccc(O)c(O)c1)C(=O)O)C2=O | inactive | inactive | – | –
S=C(NCCCc1cnc[nH]1)NCCN(Cc1ccc(Cl)c(Cl)c1)c1ccc(Br)cn1 | inactive | inactive | – | –
Cc1ccnc(NC(=S)N2CC3CN(c4ncc(C(F)(F)F)cc4Cl)CC3C2)c1 (centres undefined) | inactive | inactive | – | –
Cc1ccc(S(=O)(=O)Nc2cnccc2C(=O)Nc2ccc(S(=O)(=O)Nc3nccs3)cc2)cc1 | inactive | inactive | – | –
COc1cccc(-c2csc(NC(=O)c3ccncc3NS(=O)(=O)c3ccc(C)cc3)n2)c1 | inactive | inactive | – | –
CN1CCN(c2cc(-c3nc(Nc4ccc(F)c(F)c4)c4ccccc4n3)ccn2)CC1 | inactive | inactive | – | –
Cc1cc(C)nc(NC(=S)N2CCN(c3ncccc3C(F)(F)F)CC2)c1 | inactive | inactive | – | –
O=C(O)c1ccc2c(c1)C(=O)N([C@H](Cc1c3ccccc3cc3ccccc13)C(=O)O)C2=O | inactive | inactive | – | –
COc1ccc(C2c3c(ncn(CCc4ccccc4)c3=N)Oc3ccc4ccccc4c32)cc1OC (centres undefined) | inactive | inactive | – | –
Cc1cc2c(s1)c1cnn(Cc3c(Cl)cccc3Cl)c(=O)c1n2C | inactive | inactive | – | –
CC(C)(C)NC(=O)N1CCC(C(=O)Nc2ccc([S+](=O)([O-])Nc3nccs3)cc2)CC1 | inactive | inactive | – | –
Cc1ccc(-c2cc(C(=O)NCc3ccc(S(N)(=O)=O)cc3)c3ccccc3n2)cc1C | inactive | inactive | – | –
Cc1ccc(-c2ccc(C(C)Nc3nc(-c4ccccc4C(C)C)ncc3C)cc2)cn1 (centres undefined) | inactive | inactive | – | –
Cc1cc2c(s1)c1cnn(Cc3c(F)c(F)cc(F)c3F)c(=O)c1n2C | inactive | inactive | – | –
O=C(OCC#CCSc1nnc(-c2c[nH]c3ccccc23)o1)c1ccc(F)cc1 | inactive | inactive | – | –
Cc1ccc(S(=O)(=O)Nc2cnccc2C(=O)Nc2ccc(-n3cncn3)cc2)cc1 | inactive | inactive | – | –
Cc1cc(C)nc(NC(=S)N2CCN(c3cccc(S(C)=O)c3)CC2)c1 (centres undefined) | inactive | inactive | – | –

Compound | Potency [1] | Potency [2] | activity change, negative = inhibition [1] | activity change, negative = inhibition [2]
O=C1CCc2cc([S+](=O)([O-])NC3CCOCC3)ccc2N1 | inactive | inactive | – | –
Cc1ccc2c(c1)/C(=C\c1cc(Cl)c(O)c(Cl)c1)C(=O)N2 | inactive | inactive | – | –
C=C(C(=O)O)[C@H]1C[C@]2(C)C(=O)CC[C@]23O[C@H]1C[C@@H]3C | inactive | inactive | – | –
C[C@@H](NC(c1ccc(F)cc1)c1ccc2cccnc2c1O)c1ccccc1 (some centres undefined) | inactive | inactive | – | –
Cc1cc(C)nc(NC(=S)N2CCN(c3ncccn3)CC2)c1 | inactive | inactive | – | –
Cc1ccc(-c2ccc(=O)n(C(C)C)n2)cc1 | inactive | inactive | – | –
COc1ccccc1C1=Nn2c(nnc2-c2ccccc2OC)SC1 | inactive | inactive | – | –
Fc1cc(Nc2nc(-c3ccncc3)nc3ccccc23)ccc1-c1ccc(F)c(F)c1F | inactive | inactive | – | –
O=Cc1ccc(N2CCN(S(=O)(=O)c3ccc4c(c3)CC(=O)N4)CC2)cc1 | inactive | inactive | – | –
O=S(=O)(c1ccc(Br)cc1)N1CCN(S(=O)(=O)c2ccc3c(c2)OCCO3)CC1 | inactive | inactive | – | –
Cn1nnnc1Sc1ncnc2scc(-c3ccc(C(=O)OC(C)(C)C)cc3)c12 | inactive | inactive | – | –
O=C(O)c1ccc(-c2ccc3ncnc(NCc4nccs4)c3c2)o1 | inactive | inactive | – | –
FC(F)(F)c1ccc(-c2nc(NCc3ccc(-c4cccnc4)cc3)c3ccccc3n2)cc1 | inactive | inactive | – | –
CCN(CC)CCCCn1c(-c2ccccc2)nc2c(NC3CCCCC3)nc(C)nc21 | inactive | inactive | – | –
Cc1ccc(OCCn2c(CCNC(=O)C3CCCCC3)nc3ccccc32)cc1 | inactive | inactive | – | –
COC(=O)N[C@H](C(=O)N1[C@@H]2CC[C@@H](C2)[C@H]1c1nc2ccc(-c3ccc4c(c3)C(F)(F)c3cc(-c5cnc([C@@H]6CCC7(CC7)N6C(=O)[C@@H](NC(=O)OC)C(C)C)[nH]5)ccc3-4)cc2[nH]1)C(C)C | inactive | inactive | – | –
Cn1nnnc1Sc1ncnc2scc(-c3cccc(C(F)(F)F)c3)c12 | inactive | inactive | – | –
O=C(Nc1ccc(Cl)c(Cl)c1)Nc1nnc(Br)s1 | inactive | inactive | – | –
CC1(C)CC[C@]2(C(=O)O)CC[C@]3(C)C(=CCC4[C@@]5(C)CC[C@H](O[C@@H]6O[C@H](C(=O)O)[C@@H](O)[C@H](O[C@@H]7O[C@H](CO)[C@H](O)[C@H](O)[C@H]7O)[C@H]6O[C@@H]6O[C@H](CO)[C@@H](O)[C@H](O)[C@H]6O)C(C)(C)C5CC[C@]43C)[C@@H]2C1 (some centres undefined) | – | – | -3.97% [at 11.2 µM] | 11.9% [at 11.2 µM]
